Experimental data as given in PubChem BioAssay AID2284382 (EPA ToxCast).
Inconclusive results are not listed. Calls of active or inactive are those of the source. The calls were made as follows: active = hit-call score of the fitted dose curve at least 0.9, where 1 is the maximum; inconclusive = response in the unintended direction; inactive = score below 0.9.

Experiment: CCTE_Mundy_HCI_iCellGABA_NOG_NeuriteLength: CCTE's Neurite Outgrowth Assay in iCellGABA cells for Neurite Length, Mundy Lab
Description: CCTE_Mundy_HCI_iCellGABA_NOG is a multiplexed, cell-based-readout assay that uses iCell GABANeurons from FUJIFILM Cellular Dynamics, Inc. (FCDI), human GABAergic enriched neurons derived from induced pluripotent stem (iPS) cells, with measurements taken at 50.33 hours after chemical dosing in a microplate: 96-well plate.CCTE_Mundy_HCI_iCellGABA_NOG_NeuriteLength is one of four components of the CCTE_Mundy_HCI_iCellGABA_NOG assay. It measures neurite outgrowth related to neurite length using High Content Imaging of fluorescently labelled markers.Data from the assay component CCTE_Mundy_HCI_iCellGABA_NOG_NeuriteLength was analyzed at the endpoint CCTE_Mundy_HCI_iCellGABA_NOG_NeuriteLength in the positive analysis fitting direction relative to DMSO as the negative control and baseline of activity. Using a type of morphology reporter, loss-of-signal activity can be used to understand developmental effects.
Exposure starts 2 hours post-plating by adding 10 ul of the working solution to 90 ul of media in the wells for a 1/10 dilution. Forty-eight hours after chemical treatment cells are fixed by direct addition of 100 ul of warm (37C) Dulbecco's phosphate buffered saline (DPBS) fixative solution containing 8% paraformaldehyde, 8% sucrose, and 0.1% of 3 mg/ml Hoechst 33342 into each well. Primary antibodies are prepared by dilution in Immunocytochemical Staining Buffer (ISB), 10X Dulbecco's PBS, 0.1% Saponin, 5% Bovine Serum Albumin, 0.5% NaN3 (Sodium Azide) and betaIII-tubulin (rabbit anti-betaIII-tubulin, 1:800) followed by Alexa Fluor-488 secondary (1:500) to label neuronal cell bodies and neurites. A Cellomics ArrayScan VTi HCS Reader is used for automated image acquisition and analysis of neurite outgrowth.
For `CCOP(=O)(SC(C)CC)N1CCSC1=O` (stereo unspecified), the outcome was “inactive”.
For `CNC(=O)CSP(=S)(OC)OC`, the outcome was “inactive”.
In the case of `COP(=O)(OC)OC(Br)C(Cl)(Cl)Br` (stereo unspecified), the AC50 is reported as 11.6 µM (active).
For `CCCSP(=O)(OCC)SCCC`, the outcome was “inactive”.
In the case of `CCOP(=S)(OCC)SCSCC`, the outcome is reported as “inactive”.
For `CCCCSP(=O)(SCCCC)SCCCC`, the outcome was “inactive”.
With `CCOP(=S)(OCC)Oc1nc(Cl)c(Cl)cc1Cl` the AC50 was 24.3 µM (active).
In the case of `CCCSP(=O)(OCC)Oc1ccc(Br)cc1Cl` (stereo unspecified), the outcome is reported as “inactive”.
In the case of `COP(=O)(OC)O/C(C)=C/C(=O)N(C)C`, the outcome is reported as “inactive”.
In the case of `CCOC(=O)CC(SP(=S)(OC)OC)C(=O)OCC` (stereo unspecified), the AC50 is reported as 78.6 µM (active).
For `CNC(=O)CSP(=O)(OC)OC`, the outcome was “inactive”.
With `CCOC(=O)CC(SP(=O)(OC)OC)C(=O)OCC` (stereo unspecified) the outcome was “inactive”.
With `COP(=O)(OC)O/C(=C\Cl)c1cc(Cl)c(Cl)cc1Cl` the AC50 was 60.7 µM (active).
With `CCOP(=S)(Oc1cnc(C(C)(C)C)nc1)OC(C)C` (stereo unspecified) the outcome was “inactive”.
For `CCOP(=S)(OCC)OC(Cl)C(Cl)(Cl)Cl` (stereo unspecified), the AC50 was 29.9 µM (active).
With `COP(=O)(OC)OC=C(Cl)Cl` the outcome was “inactive”.
With `CCOP(=S)(OCC)SCSC(C)(C)C` the outcome was “inactive”.
In the case of `CCN(CC)c1nc(C)cc(OP(=S)(OC)OC)n1`, the AC50 is reported as 78.8 µM (active).
For `CCOP(=S)(OCC)Oc1ccc2c(C)c(Cl)c(=O)oc2c1`, the AC50 was 58 µM (active).
In the case of `COP(=S)(OC)SCN1C(=O)c2ccccc2C1=O`, the AC50 is reported as 67.2 µM (active).
In the case of `COP(=O)(OC)C(O)C(Cl)(Cl)Cl` (stereo unspecified), the AC50 is reported as 50 µM (active).
